Compounds with a hit are over-represented: about 3.8% of the library has one in this group of screens.
CR mimetic SO: caloric restriction mimetics inhibiting age-related superoxide in yeast | S. cerevisiae aged cells, superoxide DHE fluorescence; hits give low values | superoxide response (% of plate mean), % at 10 µM | hit rate 0.18% among 330,000 | AID 2690;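 active = superoxide response under a set limit, about three screen SD below normal, cut at about 65% in these data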;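 also: yeast aged for seven days with compound at 30 °C before DHE staining; 100% = average MFI of all compound-treated wells on the plate with controls excluded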
tim23-1 inh: growth inhibitors of tim23-1 mutant yeast; inhibition, % at 20 µM; hit rate 1.3% among 330,000; S. cerevisiae tim23-1 growth, BacTiter-Glo luminescence, 24 h;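 active = growth inhibition of the mutant yeast at or above 50%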;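 also: temperature-sensitive mutant grown at 25 °C; plate controls were DMSO-treated mutant yeast for no effect and medium wells lacking yeast for full effect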
TIM10 inh: TIM10 yeast growth inhibition. S. cerevisiae TIM10 strain growth, BacTiter-Glo luminescence, 24 h. inhibition, % at 10 µM. hit rate 1.4% among 330,000;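 active = inhibition of 40% or more at the single tested concentration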;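 also: wild-type TIM10 isogenic control strain grown at permissive 25 °C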
tim10-1 inh: growth inhibitors of tim10-1 mutant yeast. S. cerevisiae tim10-1 ts strain growth, BacTiter-Glo, 24 h. inhibition, % at 20 µM. hit rate 2.2% among 330,000. AID 463190;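 active = inhibition of at least 40%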;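 also: mutant grown at 25 °C; 0% = DMSO wells with yeast and 100% = wells holding no yeast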
NLRP3 yeast inh: inhibitors of NALP3 inflammasome in yeast. Yeast reconstituted NLRP3/ASC/caspase-1, beta-gal luminescence, 24 h. inhibition, % at 10 µM. hit rate 0.39% among 330,000. AID 2825;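 active = inhibition of 50% or more; inactive = inhibition below 50%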;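 also: plate controls were induced DMSO wells for no effect and uninduced yeast grown without galactose for full effect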
tim10 confirm: confirmation of TIM10 yeast growth inhibitors; shares compounds with TIM10 inh; S. cerevisiae tim10 strain growth, BacTiter-Glo luminescence, 24 h; inhibition, % at 10 µM; hit rate 63% among 4,600; AID 463215;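 active = inhibition of yeast growth at or above a set limit in either of two replicates at 10 µM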;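 also: this counterscreen used the strain with wild-type TIM10; 0% = yeast with DMSO and 100% = medium wells lacking yeast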
Active calls of the source: *; . = no result shown.

SMILES	CR mimetic SO	tim23-1 inh	TIM10 inh	tim10-1 inh	NLRP3 yeast inh	tim10 confirm
Cc1ccc2nc(-c3ccc(N4C(=O)CC(N5CCC(C(N)=O)CC5)C4=O)cc3)sc2c1 (stereo unspecified)	103.0	15.3	42.1*	18.3	-7.6	56.8*
CCn1c(=O)c(C(=O)NCc2cccnc2)c(O)c2ccccc21	95.3	42.2	44.3*	32.0	6.2	33.1*
COc1cc(/C=C/C(=O)OCC(=O)Nc2ccc([N+](=O)[O-])cc2)ccc1O	102.2	-8.1	-4.1	-8.8	-2.6	.
CNC(=O)N(c1ccccc1)c1ccccc1	94.2	0.8	-11.0	12.8	-13.1	.
C=CCNC(=S)N/N=C/c1ccc(C(F)(F)F)cc1	121.6	44.0	40.4*	22.0	6.0	20.3
O=C(NC(=S)Nc1ccccn1)c1cc(-c2ccccc2)nc2ccccc12	105.9	41.2	47.2*	36.1	20.5	5.8
O=C1C(=C2SCCCS2)CC/C1=C\c1ccc(F)cc1	113.8	18.4	41.9*	-28.3	25.4	40.7*
CCN(CC)S(=O)(=O)c1ccc(O)c(NS(=O)(=O)c2ccccc2F)c1	94.9	10.9	5.4	7.9	2.8	.
Cc1nc(NC(=O)c2ccccc2)sc1-c1csc(N)n1	101.8	25.6	43.9*	35.1	16.9	24.1
COc1ccccc1[C@@H]1C(c2cccc(C)c2)=NN(c2ccc(Br)cc2)[C@H]1C(=O)N1CCOC1=O	105.5	44.1	4.6	18.7	.	.
COc1cccc(C(=O)Nc2cccc(-c3nc4ncccc4o3)c2C)c1	89.9	0.2	17.4	1.9	14.1	.
COc1ccccc1NC(=S)N/N=C/c1ccc(O)cc1	103.3	46.8	53.1*	36.9	36.6	-28.2
Cc1ccc(C(=O)O)cc1NS(=O)(=O)c1ccc2c(c1)oc(=O)n2C	102.6	11.6	-9.1	24.5	17.3	.
Cc1cccc(C)c1NC(=O)CNC(=O)c1cccnc1	117.6	-0.8	9.9	3.7	16.5	.
COc1ccccc1C1(CC(=O)N2CCCCC2)CCOC(C(C)C)C1 (stereo unspecified)	87.7	33.7	48.3*	34.8	5.0	17.1
C=CCSC1=NNC(c2ccc(C(C)(C)C)cc2)=NN1	103.5	23.2	14.4	11.1	17.2	.
Cc1scc(C(=O)N/N=C/c2ccc(OCC(C)C)cc2)c1C	99.8	29.6	44.0*	16.9	24.8	20.1
Cc1sc2ncnc(N3CCN(C(=O)c4ccco4)CC3)c2c1C	93.8	9.7	-3.0	13.5	8.5	.
Cc1oc(C(C)(C)C)cc1C(=O)Nc1ccc(N2CCOCC2)cc1	88.3	18.7	15.8	15.6	14.6	.
Clc1cccc(Cl)c1CSc1cc2c(nn1)-c1ccccc1CC2	104.8	25.9	40.5*	38.0	2.4	-1.0
Cc1ccc(C(=O)NC(=S)Nc2ccccc2C(F)(F)F)cc1	94.7	27.8	40.1*	25.8	21.0	12.2
Cc1csc(CNc2ncnc3ccc(-c4ccccc4Cl)cc23)c1	83.8	34.5	11.6	9.9	8.5	.
COc1ccc(-c2nc(C)ncc2-c2ccc(Cl)cc2)c(O)c1	105.8	21.6	0.2	26.6	8.7	.
Cc1cc(C)n(-c2ccc(C(=O)NCC(c3ccco3)N3CCCC3)cc2)n1 (stereo unspecified)	112.1	2.1	-1.5	7.0	15.2	.
O=C(Nc1nc2c(Cl)c(Cl)ccc2s1)C1CC1	120.3	1.2	19.2	10.6	43.1	.
SMILES	CR mimetic SO	tim23-1 inh	TIM10 inh	tim10-1 inh	NLRP3 yeast inh	tim10 confirm
Cc1ccc(N=Cc2c(O)n(-c3nccs3)c(=O)c3ccccc23)cc1	87.0	-1.7	41.1*	13.9	5.8	-8.2
Cc1c(C(=O)N(C)C2CCCCC2)sc2ncnc(N3CCN(c4ccccc4F)CC3)c12	115.2	32.2	27.9	35.8	-6.2	.
C[C@H](CO)N1C[C@H](C)[C@@H](CN(C)Cc2ccc(C(=O)O)cc2)Oc2c(cccc2N(C)C)C1=O	103.9	17.7	-2.1	5.8	6.3	.
O=C(Nc1ccc(N2CCCCC2)c(Cl)c1)c1ccc2c(c1)OCCO2	110.2	44.7	44.7*	35.2	20.3	16.1
NC(=O)c1ccc(S(=O)(=O)N2CCSCC2)cc1	92.0	-4.7	-3.2	-9.0	8.3	.
COc1cc(C(C)=O)ccc1OCC(O)CN1CCN(c2c(C)cccc2C)CC1 (stereo unspecified)	102.3	-2.4	96.7*	-6.6	19.0	10.4
Cc1ccc(S(=O)(=O)NCC(C)n2nc(C)cc2C)cc1 (stereo unspecified)	92.1	-2.8	3.8	-3.3	0.6	.
COc1ccc(/C=C/C(=O)NNC(=O)c2cc(C)oc2C)cc1	101.8	-6.1	0.3	-7.0	18.8	.
CCN1C(=O)/C(=C/c2nc3ccccc3c(=O)n2-c2ccccc2)c2ccccc21	104.0	42.3	42.9*	24.7	-4.8	25.9
COCc1cc(=O)[nH]c(SCCS(=O)(=O)c2ccc(C)cc2)n1	93.4	8.6	15.8	20.5	21.0	.
O=S(=O)(c1ccc(-c2ccccn2)s1)N1CCC2(CC1)OCCO2	92.1	15.8	5.8	-6.4	12.7	.
Cc1ccc2nc(-c3ccncc3)c(NC3CCCCC3)n2c1	91.5	41.1	42.5*	21.7	18.3	42.5*
O=S(=O)(c1cccc(COc2ccc(Cl)cc2Cl)c1)N1CCOCC1	99.1	29.3	-13.1	24.4	-2.0	.
O=C(Nc1ccc(C(F)(F)F)cc1)c1cc(S(=O)(=O)NCC2COc3ccccc3O2)ccc1F (stereo unspecified)	106.4	9.1	42.3*	1.8	-3.0	44.5*
O=C(N/N=C/c1ccccn1)c1cc(-c2ccc(Cl)cc2)nc2ccccc12	99.5	42.0	47.4*	19.3	16.1	49.7*
O=C(NC1CC(=O)N(c2cccc(F)c2)C1)C(=O)c1c[nH]c2ccccc12 (stereo unspecified)	85.5	-10.7	96.5*	-3.6	-4.5	-1.9
CC(CNC(=O)Cn1ccc(N)nc1=O)c1ccccc1 (stereo unspecified)	98.8	10.4	-2.6	-1.4	16.4	.
Nc1c2c(nc3sc4c(c13)CCCC4)-c1ccccc1CC2	101.5	23.0	42.6*	22.3	-13.6	41.3*
COc1ccc(OC)c(NC(=O)c2cccc(N3C(=O)C4C5C=CC(C6CC56)C4C3=O)c2)c1 (stereo unspecified)	104.9	19.5	5.7	8.3	10.6	.
O=C(N/N=C/c1ccc2c(c1)OCO2)c1cccs1	91.8	49.6	57.2*	27.9	21.0	47.6*
C=CC[C@@H](Cc1ccc(F)cc1)C(=O)OC[C@@H]1CCCN1C(=O)[C@H](CC=C)CC(=O)N(CCO)Cc1ccccc1	101.2	30.4	11.9	8.9	26.0	.
Cc1cccc(/C=C2\CCC(=C3SCCCS3)C2=O)c1	103.0	49.2	44.4*	34.1	36.0	66.2*
Cc1ccc(NC(=O)c2ccc3c(c2)OCCO3)cc1S(=O)(=O)Nc1cccc(Cl)c1	89.5	35.1	43.2*	25.2	6.9	-26.8
O=C(c1cc(C2CC2)nc2ccccc12)N1N=C(C(F)F)CC1(O)C(F)F (stereo unspecified)	108.0	10.0	6.4	10.9	8.1	.

Assay outcomes as filed in PubChem.
